Among the data in ChEMBL document CHEMBL4513216, “Probing the Open Global Health Chemical Diversity Library for Multistage-Active Starting Points for Next-Generation Antimalarials” (ACS Infect Dis, 2020) are INHIBITION values, retold here.

The campaign covered roughly 68,000 compounds. About 2,700 (4%) showed an effect of 50% or more. The full list was thinned out, with strong results kept by preference.

The test system of the assay is Plasmodium berghei. The assay is described as follows: Screen against P. berghei liver stage (PbLuc), transformed with Luciferase, at 2uM. In kind it is functional, HepG2. Conditions: tested at 2 uM.
On to `c1cnnc(N2CCCC(NCc3cccc4c3OCO4)C2)c1` (stereo unspecified), for which the INHIBITION amounted to -9.98%.
Next, `CN1CCOC[C@H]1c1nc(-c2ccncc2)c[nH]1`: 28.45%; `c1ccc(OC2COC3(CCN(Cc4ccccn4)CC3)C2)cc1` (stereo unspecified): 62.15%; `COc1ccccc1C1Cn2ccnc2CN1Cc1c[nH]nc1C` (stereo unspecified): -67.25%.
On to `O=C([C@H]1CN(Cc2ccccc2F)C[C@H]2OCC[C@@H]12)N1CCCO1`, for which the INHIBITION was 13.61%.
With `Cc1csc(CN2CCC(C(=O)O)(n3ccc(-c4ccco4)n3)CC2)n1`, the INHIBITION turned out to be -8.84%.
As for `O=C1COc2c(cccc2C(=O)N2CCCCC2Cn2cccn2)N1` (stereo unspecified), the figure is 63.93%.
As for `CN1CCN(Cc2cn3c(n2)CN(Cc2cccnc2)CC3)CC1`, the figure is -59.73%.
Turning to `C=C/C=c1\c(=C/C)oc2c(NCc3ccccc3)ncnc12`, the INHIBITION was 24.34%.
Next, `Cn1cnnc1C1CCN(c2nc3ccccc3o2)CC1`: 53.81%; `CC(C)(O)CCc1ccc(C(=O)NCC2CCCOC2)cc1` (stereo unspecified): 42.27%.
Regarding `Cn1ccnc1CN1CC[C@H](O)[C@@H](n2ccc(=O)[nH]c2=O)CC1`, the INHIBITION was found to be 31.14%.
Consider `CC(C)N(CC(N)=O)C(=O)c1cnc(-c2ccc3c(c2)OCO3)s1`, for which the INHIBITION was 75.8%.
For `CN1CCc2nc(N(C)C)nc(N3CCC(O)CC3)c2C1`, the INHIBITION is 21.24%.
With `OCCN(Cc1nc(-c2ccc3c(c2)OCO3)no1)CC1CC1`, the INHIBITION is listed as 83.98%.
Turning to `Cn1nc(Cn2ccnc2)c2c1CN(Cc1ccoc1)C2`, the INHIBITION was 4.26%.
Take `CC(C)N(C)CCCNC(=O)c1cnc(-c2ccccc2)nc1`: the INHIBITION was 67.83%.
On to `COc1nccc(N2CC[C@H](CO)[C@@H](O)C2)c1C#N`, for which the INHIBITION is recorded as 5.38%.
With `COc1ccc(OC)c2c(C)cc(N(C)Cc3cc(C)on3)nc12`, the INHIBITION is 38.87%.
On to `O=C(c1ccco1)N1CCOCC2(C1)CN(c1ccccc1)C(=O)CO2` (stereo unspecified), for which the INHIBITION stood at 16.48%.
`O=C(NCCS(=O)(=O)N1CCN(c2ncccn2)CC1)c1ccccc1`: the INHIBITION is listed as 30.62%.
As for `CCOc1ccc(S(=O)(=O)N(CCOC)Cc2ccoc2)cc1F`, the INHIBITION is recorded as 21.37%.
As for `NCC1CN(C(=O)c2cccc(-n3cccn3)c2)CCO1` (stereo unspecified), the figure is 45.82%; as for `CCCS(=O)(=O)NCC1OCCc2cn(CC3CCOCC3)nc21` (stereo unspecified), 12.95%.
Turning to `N#Cc1cccc(CN2CC3(CCCCN3c3cncnc3)CC2=O)c1` (stereo unspecified), the INHIBITION was determined as -29.69%.
As to `CC(C)CN1CCC(c2nnc(CN3CCCC3)n2C2CC2)CC1`, the INHIBITION stood at 8.03%.
Take `CCSC(C)c1nc(-c2ccc(C)nn2)no1` (stereo unspecified): the INHIBITION worked out at 66.4%.
As for `C[C@]1(O)CCN(Cc2ncccc2F)C[C@@H]1Oc1cccc(F)c1`, the INHIBITION is 14.47%.
`c1ccc(COC[C@@H]2CCC[C@]23CN(Cc2nccs2)CCO3)nc1`: the INHIBITION came out at 17.24%.
As to `O=C(CS(=O)(=O)Cc1ccc(F)cc1)NCc1ccccc1F`, the INHIBITION is given as -54.34%.
For `Cc1noc2ncc(C(=O)N3CCCC3c3cnn(C)c3)cc12` (stereo unspecified), the INHIBITION was 26.71%.
As for `Cc1nnc(CN2CCCC2c2ccc(C(C)(C)C)cc2)o1` (stereo unspecified), the figure is 29.19%; as for `NC(=O)c1csc(N2CCCC(c3nc4ccccc4[nH]3)C2)n1` (stereo unspecified), -41.06%; as for `COCC1(C(=O)N2CCC(c3nccn3CC3CC3)CC2)CCC1`, 52.57%.
Next, `O=S(=O)(NCC1(O)CCCC1)c1ccccc1Br`: 32.07%; `Fc1cccc(-c2nnn3c2COCC(CNCc2nccs2)C3)c1` (stereo unspecified): 3.18%; `COCCNC(=O)Cn1c(C)cc2nc(SC)n(CC(C)C)c(=O)c21`: -24.15%.
On to `COc1cccc(S(=O)(=O)NC(=O)COC2CCCC2)c1`, for which the INHIBITION came out at 65.77%.
As for `CCCc1nnc(NC(=O)N2CCCC2c2ccncc2)s1` (stereo unspecified), the figure is -24.78%.
Take `NS(=O)(=O)Cc1ccc(CNC(=O)NCC2CCOC2)cc1` (stereo unspecified): the INHIBITION is -27.91%.
In the case of `CCc1ccc(C2CCCCCN2C(=O)CNC(=O)C2CC2)o1` (stereo unspecified), the INHIBITION is listed as -1.21%.
`CO[C@H]1CCN(Cc2cccs2)[C@@H]2CN(Cc3ccncc3)C[C@H]12`: the INHIBITION amounted to -4.92%.
As for `CN1C(=O)[C@@H]2CC[C@H]1CN(c1ncnc3ccsc13)C2`, the figure is 14.82%; as for `COc1cn(-c2ccccc2)nc1C(=O)NCCN1CCCC(C)C1` (stereo unspecified), 66.2%; as for `CC(C)CN(C)Cc1c[nH]nc1-c1ccc(F)cc1F`, -22.69%.
Next, `CC(O)c1cn(Cc2cccc(C(F)(F)F)c2)nn1` (stereo unspecified): 19.08%; `CC(C)CN1CCC(NC(C)c2ccccc2-n2cccn2)CC1` (stereo unspecified): 12.11%.
As for `O=C1CO[C@@H]2CN(Cc3ccncc3)C[C@H]2N1Cc1ccncc1`, the figure is 31.76%; as for `Cc1cc(C)nc(N2CCCC(c3cccc(-n4ccnc4)n3)C2)n1` (stereo unspecified), -2.89%; as for `Cc1cc(C(=O)NCCC(=O)N2CCCc3ccccc32)no1`, 12.39%.
Take `Cc1n[nH]c(C)c1NC(=O)C1CCCN(C(=O)NCC(C)C)C1` (stereo unspecified): the INHIBITION was 52.95%.
